This passage reports cell viability results from the supplement of paper PMC10981050.

Structures are written as SMILES. Counter-ions that a name gives are not always drawn.

The test system of this assay is OCI-AML2. The assay is described as follows: cell viability relative to vehicle control; higher = less cytotoxic. As to conditions: 10 µM; SRSF2 genotype: P95H/wt. A digest of the protocol: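 CRISPR-edited SRSF2 P95 mutant and isogenic wild-type clones of four leukaemia lines were screened against Selleck bioactive, kinase and epigenetic probe libraries, with identity-inconsistent compounds removed. Compounds were acoustically dispensed into 384-well plates at a single 10 µM dose, with 2000 cells in 50 µL medium per well. After 48 h, supernatant was removed and CellTiter-Glo luminescence was read. Viability was expressed as percent of the on-plate DMSO vehicle control, analysed in Genedata Screener.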
With `NS(=O)(=O)c1cc2c(cc1Cl)N=CNS2(=O)=O` [Chlorothiazide], the cell viability was determined as 93.7%.

With `CC(C)CCCC(C)C1CCC2C3CCC4CC(O)CCC4(C)C3CCC12C` (stereo not given) [Dihydrocholesterol], the cell viability came to 98.3%.

As for `CC(C)c1c(C(=O)Nc2ccccc2)c(-c2ccccc2)c(-c2ccc(F)cc2)n1CC[C@@H](O)C[C@@H](O)CC(=O)O` [Atorvastatin calcium (Lipitor)], the cell viability turned out to be 41.1%.

In the case of `O=C1CCC(N2C(=O)c3ccccc3C2=O)C(=O)N1` (stereo not given) [Thalidomide], the cell viability is 93.8%.

Regarding `COc1ccc(C2=N[C@@H](c3ccc(Cl)cc3)[C@@H](c3ccc(Cl)cc3)N2C(=O)N2CCNC(=O)C2)c(OC(C)C)c1` [Nutlin-3], the cell viability was 9.37%.

With `CC1(C)C(O[C@@H]2OC[C@@H](O)[C@H](O)[C@H]2O)CC[C@]23CC24CC[C@]2(C)[C@@H]([C@@]5(C)CC[C@@H](C(C)(C)O)O5)[C@H](O)C[C@@]2(C)C4C[C@@H](O[C@@H]2O[C@H](CO)[C@@H](O)[C@H](O)[C@H]2O)C13` (stereo not given in full) [Astragaloside IV], the cell viability was found to be 116%.

As to `COC(=O)N[C@H](C(=O)N[C@@H](Cc1ccccc1)[C@@H](O)CN(Cc1ccc(-c2ccccn2)cc1)NC(=O)[C@@H](NC(=O)OC)C(C)(C)C)C(C)(C)C` [Atazanavir sulfate], the cell viability worked out at 94.5%.

In the case of `CCCCCCCC/C=C\CCCCCCCC(=O)OCC` [Ethyl Oleate], the cell viability is 88.7%.

On to `O=CC[C@@H](O)[C@H](O)[C@H](O)CO` [2-Deoxy-D-glucose], for which the cell viability was determined as 91.3%.

With `C[S+](CC[C@H](N)C(=O)[O-])C[C@H]1O[C@@H](n2cnc3c(N)ncnc32)[C@H](O)[C@@H]1O` (stereo not given in full) [Ademetionine], the cell viability is 129%.

For the molecule `O=C1c2ccccc2C(=O)C1c1ccccc1` [Phenindione (Rectadione)], the cell viability was 101%.

With `CNCC[C@@H](Oc1ccccc1C)c1ccccc1` [Atomoxetine HCl], the cell viability worked out at 115%.

With `CCNC(=O)[C@@H]1CCCN1C(=O)[C@H](CCCN=C(N)N)NC(=O)[C@H](CC(C)C)NC(=O)[C@@H](CC(C)C)NC(=O)[C@H](Cc1ccc(O)cc1)NC(=O)[C@H](CO)NC(=O)[C@H](Cc1c[nH]c2ccccc12)NC(=O)[C@H](Cc1cnc[nH]1)NC(=O)[C@@H]1CCC(=O)N1` [S3718 Leuprolide Acetate.cdx], the cell viability came to 102%.

Regarding `Cc1onc(-c2c(F)cccc2Cl)c1C(=O)N[C@@H]1C(=O)N2[C@@H]1SC(C)(C)[C@@H]2C(=O)O` [Flucloxacillin sodium], the cell viability came out at 99.6%.

On to `CC(CCc1ccccc1)NCC(=O)c1ccc(O)c(C(N)=O)c1` (stereo not given) [Labetalone hydrochloride], for which the cell viability was found to be 99.7%.

On to `COc1cc(C(=O)N(CCCc2ccccc2)Cc2ccc(CC(=O)O)cc2)cc(OC)c1C`, for which the cell viability worked out at 101%.

Take `O=C1N=C(O)NC1(c1ccccc1)c1ccccc1` [Phenytoin sodium (Dilantin)]: the cell viability is 103%.

Take `Cn1c(Nc2ccc(C(F)(F)F)cc2)nc2cc(Oc3ccnc(-c4ncc(C(F)(F)F)[nH]4)c3)ccc21`: the cell viability was 38.6%.

Regarding `CCc1cncnc1N1CCN(Cc2nc3ccc(C(F)(F)F)cc3[nH]2)CC1`, the cell viability turned out to be 32.3%.

As to `N#Cc1cc(-c2n[nH]c(-c3ccncc3)n2)ccn1` [Topiroxostat], the cell viability is 98.8%.

For the molecule `O=C1c2c(O)cc(O)cc2OC(c2ccc(O)c(O)c2)C1O` (stereo not given) [Taxifolin (Dihydroquercetin)], the cell viability turned out to be 93.5%.

Consider `CC1(C)CCCC2(C)C1CCC1(C)OCCC12` (single isomer, unassigned; (-)) [(-)-Ambroxide], for which the cell viability was 98%.

For the molecule `CCOc1nc2cccc(C(=O)OC(C)OC(=O)OC3CCCCC3)c2n1Cc1ccc(-c2ccccc2-c2nn[nH]n2)cc1` (stereo not given) [Candesartan cilexetil (Atacand)], the cell viability came to 90%.

In the case of `COc1cc2c(=O)c3c(O)c([C@@H]4O[C@H](CO[C@@H]5OC[C@](O)(CO)[C@H]5O)[C@@H](O)[C@H](O)[C@H]4O)c(O)cc3oc2cc1O` [Polygalaxanthone III], the cell viability turned out to be 105%.

Take `O=[N+]([O-])c1ccc2c(c1)S(=O)(=O)C=C2` [Stattic]: the cell viability stood at 0.06%.

With `CC(C)OC(=O)OCOP(=O)(CO[C@H](C)Cn1cnc2c(N)ncnc21)OCOC(=O)OC(C)C` [Tenofovir Disoproxil Fumarate], the cell viability stood at 14.3%.

`CC(=O)OC(C)(C)CCC(=O)[C@](C)(O)[C@H]1[C@H](O)C[C@@]2(C)[C@@H]3CC=C4[C@@H](C[C@H](O)[C@@H](O)C4(C)C)[C@]3(C)C(=O)C[C@]12C` [Curcurbitacin IIA]: the cell viability turned out to be 21.4%.

As for `CC(C)NC[C@@H](C(=O)N1CCN(c2ncnc3c2[C@H](C)C[C@H]3O)CC1)c1ccc(Cl)cc1` [Ipatasertib (GDC-0068)], the cell viability came to 72.1%.

Take `O=C1C(=Cc2cccnc2)C(=O)c2ccccc21`: the cell viability is 102%.

Consider `N[C@@H](CSC(c1ccccc1)(c1ccccc1)c1ccccc1)C(=O)O`, for which the cell viability worked out at 7.71%.

Take `CC(C)=CC[C@@H](O)C1=CC(=O)c2c(O)ccc(O)c2C1=O` [Shikonin]: the cell viability came out at 0.19%.

Regarding `C[C@H]1CN(C[C@H](Cc2ccccc2)C(=O)NCC(=O)O)CC[C@@]1(C)c1cccc(O)c1` [Alvimopan dihydrate], the cell viability was 94.9%.

`CC(=O)O[C@H]1CC(=O)OC(C)(C)[C@@H]2CC(=O)[C@]3(C)[C@H](CC[C@@]4(C)[C@@H](c5ccoc5)OC(=O)[C@H]5O[C@]543)[C@@]12C` [Nomilin]: the cell viability came to 94.8%.

For `CC(C)(C)c1nc(-c2ccc(NC(=O)Nc3cccc(C(F)(F)F)c3)c3ccccc23)c2c(N)nccn12` [kira6], the cell viability is 8.47%.

Take `COc1ccc2[nH]c([S+]([O-])Cc3ncc(C)c(OC)c3C)nc2c1` (stereo not given) [Omeprazole (Prilosec)]: the cell viability came to 98%.

In the case of `COc1ccc2cc([C@H](C)C(=O)O)ccc2c1` [Naproxen Sodium], the cell viability was 105%.

For the molecule `C#C[C@]1(O)CC[C@H]2[C@@H]3CCC4=CCCC[C@@H]4[C@H]3C(=C)C[C@@]21CC` [Desogestrel], the cell viability is 61%.

With `COc1ccc2c(c1)c(C1=C(c3c[nH]c4ccccc34)C(=O)NC1=O)cn2CCCN(C)C`, the cell viability is 31.8%.

On to `C[C@@H]1CC[C@]2(C(=O)O[C@@H]3O[C@H](CO)[C@@H](O)[C@H](O)[C@H]3O)CC[C@]3(C)C(=CC[C@@H]4[C@@]5(C)CC[C@H](O)[C@@](C)(CO)[C@@H]5CC[C@]43C)[C@@H]2[C@]1(C)O` [Pedunculoside], for which the cell viability amounted to 106%.

For `CCc1cc(Nc2nccc(-c3c(-c4ccc(OC)c(C(=O)Nc5c(F)cccc5F)c4)nc4ccccn34)n2)c(OC)cc1N1CCC(N2CCN(S(C)(=O)=O)CC2)CC1`, the cell viability was 93.9%.

In general, cell viability refers to a read-out of living cells in per cent, often relative to untreated cells.
